Only some compounds are listed: those with a hit (about 21% of all), similar ones and a draw of the others.
IL1B secr inh – inhibitors of inflammasome signaling (IL-1 beta secretion); AID 743279; 4.7% of 360,000 active; THP-1 LPS/ATP IL-1B secretion, AlphaLISA, 16 h; active compounds read low; activity change, % at 57.5 µM; in the data active = activity change below about -50%; inconclusive = mostly about -30% to -49%
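Secreted IL-1B measured by AlphaLISA bead assay after 16 h compound exposure of THP-1 cells; compounds (final up to 57.5 uM) added 1 h before LPS (250 ng/mL) and ATP (1.25 mM) stimulation; lower signal means less secretion.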
DT40 TDP1 no CPT – qHTS for Inhibitors of human tyrosyl-DNA phosphodiesterase 1 (TDP1): qHTS in cells in absence of CPT; DT40 Tdp1-/- hTDP1 cells, no CPT, ATP luminescence, 48 h; 15% of 420,000 active; AID 686978, 2013; Potency, µM (highest dose often 46.2 µM), for inactives: at the highest dose activity change, negative = growth inhibition, hits mostly inhibitors; also: potency is read from the fitted curve at half-maximal effect; nearly all actives have a fitted effect of over 55% in size
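Chicken DT40 Tdp1-/- cells stably complemented with human TDP1 were seeded at 400 cells/well with DMSO in place of 20 nM camptothecin. After compound pinning, cells grew at least 48 hr at 37 °C; viability read by CellTiter-Glo luminescence.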
RORg inh – inhibitors of mouse ROR gamma transcriptional activity; P51450; Drosophila S2 Gal4-RORgamma UAS-luciferase reporter, 20 h; Potency, µM (series often up to 53.6 µM), inactives show at the top dose activity change, negative = inhibition, most hits filed as inhibitors; 5.4% of 310,000 active; AID 2551; also: potency is read from the fitted curve at half-maximal effect; nearly all actives have a fitted effect of over 60% in size
Target sequence (P51450 whole entry, looked up, the tested form may be a part): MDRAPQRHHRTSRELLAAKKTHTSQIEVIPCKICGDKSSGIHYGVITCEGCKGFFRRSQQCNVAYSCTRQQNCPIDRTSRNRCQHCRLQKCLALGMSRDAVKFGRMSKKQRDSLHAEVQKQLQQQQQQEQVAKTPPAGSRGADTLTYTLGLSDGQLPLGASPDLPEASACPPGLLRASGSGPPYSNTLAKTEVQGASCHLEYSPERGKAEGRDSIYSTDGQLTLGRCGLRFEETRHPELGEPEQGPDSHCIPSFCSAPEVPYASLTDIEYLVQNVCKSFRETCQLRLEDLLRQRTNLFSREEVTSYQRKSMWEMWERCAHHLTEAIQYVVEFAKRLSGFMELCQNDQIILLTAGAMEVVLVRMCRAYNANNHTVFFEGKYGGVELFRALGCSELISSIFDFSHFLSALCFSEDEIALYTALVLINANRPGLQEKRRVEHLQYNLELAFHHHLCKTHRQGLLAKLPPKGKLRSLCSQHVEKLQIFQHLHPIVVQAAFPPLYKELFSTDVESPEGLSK
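Read-out: Photinus luciferase luminescence; inhibitors lower reporter signal. Insect Schneider cells with Gal4-ROR gamma fusion under metallothionein promoter, UAS reporter; 700 uM final copper sulfate induction, 20 hr, ambient temperature.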
DT40 TDP1 CPT – DT40-hTDP1 cell growth loss with CPT. chicken DT40 Tdp1-/-;hTDP1 cells + 20 nM CPT, ATP luminescence, 48 h. 12% of 420,000 active. Potency, µM (top dose mostly 46.2 µM), for the others: at the highest dose activity change, negative = growth inhibition, most hits filed as inhibitors; also: potency is read from the fitted curve at half-maximal effect; nearly all actives have a fitted effect of over 55% in size
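Chicken DT40 Tdp1-/- cells complemented with human TDP1, 400 cells/well, exposed to compounds plus 20 nM camptothecin for at least 48 h at 37 C; viability read as ATP content by CellTiter-Glo luminescence.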
ELG1 repair inh – blocks ELG1-dependent DNA repair in HEK293T cells; 2.3% of 330,000 active; Potency, µM (top dose mostly 46.1 µM), inactives show top-dose activity change, negative = inhibition, actives largely listed as inhibitors; HEK293T ELG1-luciferase reporter, luminescence, 16 h; DNA damage induced by 5-fluorouridine; also: potency is read from the fitted curve at half-maximal effect; nearly all actives have a fitted effect of over 55% in size
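HEK293T cells expressing luciferase-tagged ELG1 (2,000/well) received 5-Fluorouridine plus compound or DMSO for 16 hr at 37 °C. Luciferase was read by ONE-Glo luminescence after 30 min at room temperature.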
VP16 counter – inhibits Gal4-VP16 luciferase reporter, ROR gamma counter-screen; Drosophila S2 Gal4-VP16 UAS-luciferase, luminescence, 20 h; Potency, µM (doses to about 53.6 µM), for the others: top-dose activity, negative = inhibition, hits mostly inhibitors; 3.5% of 310,000 active; AID 2546;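 also: Gal4-VP16 expression switched on by copper sulfate through the metallothionein promoter; potency is read from the fitted curve at half-maximal effect; nearly all actives have a fitted effect of over 50% in size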
Active calls of the source: *; ? = inconclusive; · = not tested or not shown; [ ] = dose if it differs, or a comment. Unless noted, calls follow the shape of the dose curve; as a rule, active = well fitted curve in the direction sought with a large enough effect; inconclusive = small, poorly fitted or top-dose-only effect, or another doubt; inactive = no such curve, though single readings can be large; an effect the other way counts as inactive or inconclusive. % is scaled to controls: 0 for no effect and ±100 for the full control effect.

SMILES | IL1B secr inh | DT40 TDP1 no CPT | RORg inh | DT40 TDP1 CPT | ELG1 repair inh | VP16 counter
CSc1ccc(Cn2c(C)c(C(=O)NCc3ccc(Cl)c(Cl)c3)sc2=O)cc1 | -58* | ? | · | ? | · | ·
CC1=NN(c2nc(-c3ccccc3)cs2)C(=O)C1N=Nc1ccccc1 (stereo not drawn) | 3 | 15µM* | 7.1µM* | ? | -10% | -2%
COc1ccccc1NC(=O)NCCc1c[nH]c2ccccc12 | 13 | ? | 21% | -27% | 1% | 0%
COC(=O)c1sc2ncccc2c1OCc1ccccc1Cl | 27 | ? | -7% | -21% | -9% | 4%
Nc1nnnn1/N=C/C(Br)=C/c1ccccc1 | -93* | 0.58µM* | 3.2µM* | 0.46µM* | ? | ?
Cc1ccc(C)c(CNC(=O)c2cnc3sc(N4CCCC4)nn3c2=O)c1 | · | 18µM* | · | 16µM* | · | ·
CCOC(=O)C1(C)CCN1C(=O)c1ccccc1OC(F)(F)F (stereo not drawn) | 0 | -12% | · | -17% | · | ·
CSc1ccc(Cn2c(C)c(C(=O)NCc3ccc(F)cc3)sc2=O)cc1 | ? | ? | · | 23µM* | · | ·
COCCn1c(C)cc(C(=O)CSc2nc3ccccc3c(=O)n2Cc2ccco2)c1C | 4 | ? | ? | 6.5µM* | ? | 1%
O=C(c1cccc(-c2nnc(-c3ccccc3)o2)c1)N1CCCCC1 | 0 | 15µM* | 20% | ? | ? | 0%
O=C(Nc1ccc(CN2CCOCC2)cc1)c1ccccc1F | -8 | 6% | 0.63µM* | -4% | ? | 11µM*
CCOc1ccccc1NC(=O)CN1CCCCCC1 | 15 | ? | -17% | ? | -8% | -3%
CCOC(=O)CSc1nnc(NCC(=O)OC(C)C)c(=O)[nH]1 | 14 | 23µM* | -21% | 10µM* | 2% | 1%
Cc1ccc(-c2cc(C(=O)NC3=NCCS3)c3ccccc3n2)cc1C | -9 | -28% | 10µM* | ? | ? | 11µM*
CCOc1ccc(CNCCN2CCCC2)cc1 | -15 | 21µM* | -31% | ? | 0% | 1%
COc1ccc(-c2nnc3sc(-c4ccco4)nn23)cc1OC | -13 | -27% | -10% | 1% | -10% | 1%
COc1ccc(C(=O)NC(=S)Nc2ccc3c4c(cccc24)CC3)cc1OC | 28 | ? | 7.9µM* | ? | 3% | ?
CC(C)C[C@H](NC(=O)CN(C)C(=O)[C@H](Cc1ccccc1)NC(=O)[C@H](Cc1ccccc1)NC(=O)[C@H](CCC(N)=O)NC(=O)[C@H](CCC(N)=O)NC(=O)[C@@H]1CCCN1C(=O)[C@H](CCCCN)NC(=O)[C@@H]1CCCN1C(=O)[C@@H](N)CCCN=C(N)N)C(=O)N[C@@H](CCS(C)(=O)=O)C(N)=O | · | · | -3% | · | · | 5%
CN1C(=O)C(O)(CC(=O)/C=C/c2ccco2)c2cc(Br)ccc21 (stereo not drawn) | 117 | 4.1µM* | ? | 6.5µM* | 6% | 1%
COc1ccc(-n2cc(CN(C)CCO)c(-c3cccc(F)c3)n2)cc1 | -30 | ? | 11% | -26% | ? | -20%
Cc1ccc(C(=O)OCC(=O)c2c[nH]c3ccccc23)cc1S(=O)(=O)N1CCCCC1 | 19 | 18µM* | ? | 23µM* | 26µM* | -5%
Cc1cccc(C(=O)NCC(=O)N2CCOCC2)c1 | 23 | 12% | 27% | -4% | -8% | -6%
Cc1ccc(-c2noc(CNC(=O)c3ccc4c(c3)OCO4)n2)cc1 | -6 | ? | 26% | 8% | 8% | 2%
Cc1noc(C)c1COc1ccccc1C(=O)NCCc1ccc(F)cc1 | -6 | ? | · | ? | · | ·
CCC1=NN(C(=O)c2ccc(C)cc2)C(O)(c2ccc(Br)cc2)C1 (stereo not drawn) | -9 | ? | ? | ? | 5% | 13µM*
SMILES | IL1B secr inh | DT40 TDP1 no CPT | RORg inh | DT40 TDP1 CPT | ELG1 repair inh | VP16 counter
O=C(C1CCC1)N1CCc2cc(S(=O)(=O)N3CCN(c4ccccc4)CC3)ccc21 | · | -20% | · | -29% | · | ·
COc1cc(CNCCO)cc(Br)c1OCc1ccccc1Cl | -15 | ? | -22% | 23µM* | -10% | 0%
COc1ccc(OC)c(NC(=O)C2(C)CCN2C(C)C)c1 (stereo not drawn) | 0 | -22% | · | -18% | · | ·
Cn1c(CCN2CCCCC2)nc2cc(NS(=O)(=O)c3ccccc3)ccc21 | -50* | ? | -3% | ? | -19% | 7%
Cc1cccc(-n2c(SCC(=O)N3CC(=O)Nc4ccccc43)nc3ccccc3c2=O)c1 | ? | 23µM* | 12% | ? | ? | -6%
CC(=O)c1cccc(NC(=O)c2cc(=O)c3ccccc3o2)c1 | 16 | ? | 15% | -6% | 20% | 6%
O=C(NC1CC2CCC(C1)N2Cc1nnnn1Cc1ccco1)NC12CC3CC(CC(C3)C1)C2 (stereo not drawn) | 31 | 18µM* | -5% | 21µM* | ? | -23%
CCN1CCCc2cc(CN(CCN3CCOCC3)C(=S)Nc3ccc(C)cc3)ccc21 | 4 | 18µM* | 3.5µM* | 29µM* | ? | -20%[10 µM]
CCOC(=O)C1=C(C(=O)OCC)c2ccc(OC)c(OC)c2C1 | -3 | 18µM* | · | 2% | · | ·
CCOc1c(Cl)cc(CNc2ccc3[nH]c(=O)[nH]c3c2)cc1OC | · | ? | · | 23µM* | · | ·
CC[C@H](C)[C@H](NC(=O)[C@H](CO)NC(=O)[C@H](C)NC(=O)[C@H](C)NC(=O)[C@H](CCC(N)=O)NC(=O)[C@H](CCCCN)NC(=O)[C@H](CCCN=C(N)N)NC(=O)[C@@H](N)CS)C(=O)N[C@@H](CCCCN)C(=O)N[C@H](C(=O)N[C@@H](C)C(=O)N[C@H](C(=O)N[C@@H](CO)C(=O)O)C(C)C)C(C)C | · | · | 1% | · | · | -3%
O=C(CSc1nc2ccccc2c(=O)[nH]1)Nc1ccccc1N1CCOCC1 | 34 | -25% | -6% | -27% | -4% | -2%
CCOC(=O)CC(=O)CSc1nc(CC)c(C)cc1C#N | -6 | 13µM* | -8% | ? | ? | 0%
CCOc1ccccc1Nc1cc(C)nc2ccc(C)cc12 | -96* | 21µM* | · | ? | · | ·
O=C(COC(=O)/C=C/c1cccc(F)c1)NCc1ccc2c(c1)OCO2 | 20 | -1% | · | -15% | · | ·
OCC1OC(c2ccc(O)cc2O)C(O)C1O (stereo not drawn) | 69 | -4% | · | -6% | · | ·
CCc1cccc(C)c1NC(=O)CSc1nnc(-c2cc3cc(Br)ccc3o2)n1CC | -25 | 18µM* | 33% | 23µM* | ? | -1%
N#C/C(=C\c1cccnc1)c1ccccc1[N+](=O)[O-] | -92* | ? | -24% | -3% | -18% | 3%
CC(=O)Nc1ccc(CN2CCC(N3CCC(C(=O)NC4CC4)CC3)CC2)cc1 | -9 | 12% | · | -21% | · | ·
O=C(c1ccc2c(c1)N(Cc1ccccc1F)C(=O)c1ccccc1S2=O)N1CCN(c2ccccc2)CC1 (stereo not drawn) | · | 16µM* | · | 23µM* | · | ·
COc1cc(-c2cc(-c3ccccc3)nc(SCC(=O)O)c2C#N)cc(OC)c1OC | 8 | -3% | -13% | -2% | ? | 3%

Source: PubChem (National Center for Advancing Translational Sciences (NCATS))
